In paper PMC5540273 (PLoS ONE, 2017):

How the values were obtained:
Details in all cases: concentration: 1 μM, replicates: in singlicate; n = 1
LCK = system: LCK
LIMK1 = system: LIMK1
LIMK2 = system: LIMK2
LKB1 = system: T1, LKB1
T1 construct: gene STK11

LOK = system: T2, LOK
T2 construct: gene STK10

LRRK2 = system: LRRK2
LTK = system: LTK
LYN = system: LYN
LZK = system: T3, LZK
T3 construct: gene MAP3K13

MAK = system: MAK
MAP3K15 = system: MAP3K15
MAP3K1 = system: MAP3K1
MAP3K2 = system: MAP3K2
MAP3K3 = system: MAP3K3
MAP3K4 = system: MAP3K4
MAP4K2 = system: MAP4K2
MAP4K3 = system: MAP4K3
MAP4K4 = system: MAP4K4
MAP4K5 = system: MAP4K5
MAPKAPK2 = system: MAPKAPK2
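Also: KINOMEscan kinase panel screen.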

Structure (SMILES)	%Inh (LCK) [%]	%Inh (LIMK1) [%]	%Inh (LIMK2) [%]	%Inh (LKB1) [%]	%Inh (LOK) [%]	%Inh (LRRK2) [%]	%Inh (LTK) [%]	%Inh (LYN) [%]	%Inh (LZK) [%]	%Inh (MAK) [%]	%Inh (MAP3K15) [%]	%Inh (MAP3K1) [%]	%Inh (MAP3K2) [%]	%Inh (MAP3K3) [%]	%Inh (MAP3K4) [%]	%Inh (MAP4K2) [%]	%Inh (MAP4K3) [%]	%Inh (MAP4K4) [%]	%Inh (MAP4K5) [%]	%Inh (MAPKAPK2) [%]
Cc1ccc(O)cc1Nc1ccnc2ccc(C(C)(C)C)cc12 [GW856805]	98.6	0	0	33	16	67	11	69	0	23	26	27	32	31	23	43	0	0	4	0
CN(C)CCNS(=O)(=O)c1ccc(-c2ccnc3[nH]ccc23)cc1 [GSK977620]	23	0	0	0	0	47	4	0	0	84	14	11	49	19	0	11	31	20	8	0
Nc1cccc(-c2ccc3c(N)n[nH]c3c2)c1 [GSK2193613]	9	0	12	12	0	0	0	0	0	18	0	100	0	0	4	91.1	1	19	0	0
COC(=O)Nc1nc2cc(Oc3ccc(NC(=O)Nc4cccc(SC)c4)cc3)ccc2[nH]1.Cl [GW697999]	68	0	4	17	99.4	18	0	24	23	14	0	15	1	0	0	0	0	0	0	0
CCn1c(-c2nonc2N)nc2c(-c3ccccc3)ncc(OCCCN)c21.O=C(O)C(F)(F)F.O=C(O)C(F)(F)F [GSK260205]	29	1	0	0	98.7	28	0	0	0	0	0	17	98.2	97.7	6	3	0	76	5	13
Cl.O=C(Nc1ccc(Oc2ccc3[nH]c(NC(=O)c4ccco4)nc3c2)cc1)Nc1cc(C(F)(F)F)ccc1F [GW683134]	98.4	17	0	0	99.7	65	74	70	0	19	0	27	7	0	0	0	17	24	32	93
COC(=O)Nc1nc2ccc(Oc3ccc(NC(=O)Nc4cc(C(F)(F)F)ccc4F)cc3)cc2[nH]1.Cl [GW654607]	99.3	37	16	0	99.1	28	63	86	0	85	0	25	0	0	23	1	0	22	11	29
Cc1ccc(C)c(NC(=O)Nc2ccc(C)c(-c3ccc(C(=O)Nc4ccncc4)cc3)c2)c1 [GSK1398473]	47	25	2	0	0	0	0	17	0	65	83	9	30	0	43	0	2	9	5	5
O=C(Nc1n[nH]c2nc(-c3ccccc3O)ccc12)C1CC1 [SB-711880]	37	0	0	22	77	0	0	0	20	16	0	0	19	4	0	0	44	58	0	0
COc1cc(Nc2nccc(N3CCC(NC(=O)Nc4ccc5c(c4)OCO5)C3)n2)cc(OC)c1OC (centres unmarked) [GSK1379766]	32	40	13	0	0	0	74	3	24	3	0	8	0	0	29	17	0	0	0	0
